From PubChem BioAssay
Many of the other results were omitted from the sample, so hits are more common in it than they were.
12-LOX inh: ALOX12 (human) lipoxygenase inhibition. P18054. purified 12hLO, xylenol orange hydroperoxide absorbance. Potency, µM (doses to about 108 µM), without a hit: at the top dose activity change, negative = inhibition, usual class: inhibitors. actives 1.1% (n = 580,000); also: potency is read from the fitted curve at half-maximal effect
Target sequence (P18054 whole entry, looked up): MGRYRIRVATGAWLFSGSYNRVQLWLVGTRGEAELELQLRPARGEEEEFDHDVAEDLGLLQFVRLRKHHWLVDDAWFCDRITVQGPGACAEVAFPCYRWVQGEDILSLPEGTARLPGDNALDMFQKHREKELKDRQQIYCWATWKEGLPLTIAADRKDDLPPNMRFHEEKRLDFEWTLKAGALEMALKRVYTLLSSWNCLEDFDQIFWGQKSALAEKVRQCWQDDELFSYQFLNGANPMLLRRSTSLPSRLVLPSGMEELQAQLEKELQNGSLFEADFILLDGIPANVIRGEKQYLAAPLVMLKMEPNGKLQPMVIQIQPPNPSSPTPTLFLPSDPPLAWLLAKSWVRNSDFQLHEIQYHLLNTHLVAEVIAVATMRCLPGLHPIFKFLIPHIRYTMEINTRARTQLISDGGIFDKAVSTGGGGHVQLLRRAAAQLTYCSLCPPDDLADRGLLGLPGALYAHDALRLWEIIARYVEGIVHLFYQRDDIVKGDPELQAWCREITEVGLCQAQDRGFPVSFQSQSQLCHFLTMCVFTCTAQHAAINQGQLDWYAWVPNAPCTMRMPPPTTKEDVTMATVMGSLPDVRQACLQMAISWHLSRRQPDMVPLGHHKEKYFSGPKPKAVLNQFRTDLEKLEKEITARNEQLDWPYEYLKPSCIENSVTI
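Purified human 12hLO (150 nM final) in 25 mM Hepes, 0.01% Triton X-100, pH 7.0 was preincubated 15 min at room temperature with compound. Then 40 uM arachidonic acid was added, 30 min. Hydroperoxide was read by Fe-XO absorbance ratio 573/405 nm.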
TDP1 cell CPT: DT40-hTDP1 cell growth loss with CPT; chicken DT40 Tdp1-/-;hTDP1 cells + 20 nM CPT, ATP luminescence, 48 h; Potency, µM (highest dose often 46.2 µM), inactives show at the top dose activity change, negative = growth inhibition, actives largely listed as inhibitors; actives 12% (n = 420,000); also: potency is read from the fitted curve at half-maximal effect; nearly all actives have a fitted effect of over 55% in size
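Cell growth measured by CellTiter-Glo luminescence after a minimum 48 h, 37 C compound exposure with 20 nM CPT in Tdp1-knockout DT40 cells stably expressing hTDP1, seeded 400/well; qHTS titration format.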
IL-1B inflam inh: blocks inflammasome-driven IL-1 beta release. THP-1 LPS/ATP IL-1B secretion, AlphaLISA, 16 h; stronger effect = lower value. activity change, % at 57.5 µM. actives 4.7% (n = 360,000); in the data active = activity change below about -50%; inconclusive = mostly about -30% to -49%
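THP-1 cells pretreated 1 hr with compounds (up to 57.5 uM final), then stimulated with LPS (250 ng/mL final) plus ATP (1.25 mM final); secreted IL-1B measured by AlphaLISA after 16 hr, decreased signal indicating inhibition.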
HT1080NT lethal: kills 2HG-producing HT-1080-NT fibrosarcoma cells. Potency, µM (series often up to 46.1 µM), for inactives: at the highest dose activity, negative = less viability, most hits filed as cytotoxic. actives 1.6% (n = 360,000). AID 686970. HT-1080-NT fibrosarcoma viability, CellTiter-Glo ATP luminescence, 48 h;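 also: NT is the 2HG producing partner of a matched IDH1 knockdown line; potency is read from the fitted curve at half-maximal effect; 0% = DMSO-treated cells and -100% = media-only wells without cells; nearly all actives have a fitted effect of over 55% in size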
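Fibrosarcoma NT cells, 750 per well in 5% FBS RPMI, were exposed to compound for 48 hours. Viability: CellTiter-Glo luminescence.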
HT1080 IDH1KD tx: toxicity to HT-1080 IDH1 knockdown cells (counter line) | HT-1080 IDH1 knockdown viability, ATP luminescence, 48 h | Potency, µM (top dose mostly 46.1 µM), for the others: at the top dose activity, negative = toxicity, actives largely listed as cytotoxic | actives 2% (n = 360,000);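 also: potency is read from the fitted curve at half-maximal effect; 0% = DMSO wells and -100% = cell-free medium wells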
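After a 2 h attachment period, IDH1KD HT-1080 cells took pin-transferred compound for 48 h at 37 °C; ATP-based luminescence after 10 min room-temperature reagent incubation reported viability.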
TDP1 cell noCPT: qHTS for Inhibitors of human tyrosyl-DNA phosphodiesterase 1 (TDP1): qHTS in cells in absence of CPT; DT40 Tdp1-/- hTDP1 cells, no CPT, ATP luminescence, 48 h; Potency, µM (titrated, usually from 46.2 µM), for inactives: top-dose activity change, negative = growth inhibition, hits mostly inhibitors; actives 15% (n = 420,000); AID 686978, 2013; also: potency is read from the fitted curve at half-maximal effect; nearly all actives have a fitted effect of over 55% in size
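Camptothecin absent (DMSO only). Human TDP1-complemented DT40 knockout cells, 400 cells/well, 37 °C for minimum 48 hr; ATP measured via CellTiter-Glo, 30 min dark incubation, luminescence.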
An asterisk follows results filed as active; ? = inconclusive; / = not tested or not shown; [ ] = remark or other dose. Unless noted, calls follow the shape of the dose curve; as a rule, active = well fitted curve in the direction sought with a large enough effect; inconclusive = small, poorly fitted or top-dose-only effect, or another doubt; inactive = no such curve, though single readings can be large; an effect the other way counts as inactive or inconclusive. Unless noted, % is scaled to controls: 0 for no effect and ±100 for the full control effect.

SMILES	12-LOX inh	TDP1 cell CPT	IL-1B inflam inh	HT1080NT lethal	HT1080 IDH1KD tx	TDP1 cell noCPT
CCOc1cc(/C=N\Nc2nc(Nc3ccccc3)nc(N3CCOCC3)n2)ccc1OC(=O)c1ccco1	-23%	18µM*	-23	-6%	-5%	8.2µM*
CCN1C(=O)[C@H]2[C@@H](c3ccc(-c4ccccc4)c(OC)c3)N[C@@](CC(C)C)(C(=O)OC)[C@H]2C1=O	3%	18µM*	0	-3%	-5%	15µM*
CCS(=O)(=O)n1nc(-c2ccccc2)nc1NCc1ccco1	0%	-16%	-7	-8%	-2%	-14%
CCCN(Cc1cccs1)C(=O)Nc1cc(OC)c(OC)c(OC)c1	16%	/	/	/	/	/
Cc1ccc(CNC(=O)NCC(=O)N(C)Cc2ccccc2)cc1	-30%	/	/	/	/	/
COc1ccc(CCNC(=O)CCCn2c(=O)c3cccn3c3cccnc32)c(OC)c1	25%	?	-3	25%	4%	-21%
O=C1CC(NS(=O)(=O)c2cc(F)ccc2F)CN1c1cccc(F)c1 (stereo unspecified)	4%	13%	24	2%	1%	5%
O=C(Cn1[nH]c(=O)c2ccccc2c1=O)N1CC=C(c2ccccc2)CC1	?	11µM*	-12	-20%	-18%	16µM*
Cc1ccc2c(c1)Oc1ccc(NC(=O)CCl)cc1C(=O)N2	?	2.6µM*	-100*	3.7µM*	2.9µM*	2.3µM*
CC(c1cccs1)N(C)Cc1ccccn1 (stereo unspecified)	76%[176 µM]	/	/	/	/	/
Nc1[nH]c(=O)nc2nnsc12	/	-2%	/	/	/	-28%
COc1ccc(Cl)cc1NC(=O)Nc1cccc([N+](=O)[O-])c1C	?	?	-6	-7%	-9%	23µM*
O/N=C(\c1ccccn1)C1CC1c1ccccc1 (stereo unspecified)	?	?	27	1%	-22%	?
COc1ccc(NC(=O)CCn2c(=O)c3cccn3c3cccnc32)c(OC)c1	-25%	?	/	/	/	15µM*
Cc1ccc(S(=O)(=O)c2c(C)cc(C)nc2Oc2cccc(C)c2C)cc1	4%	?	-8	-20%	-4%	18µM*
CCOc1ccc(CNC(=O)C2CCN(S(=O)(=O)N3CCC(C)CC3)CC2)cc1OC	18%	-13%	13	9%	0%	?
Cc1ccc2nc(N(CCCN(C)C)C(=O)c3ccc(Br)s3)sc2c1	?	?	-79*	?	?	23µM*
O=C(N/N=C/c1cn(-c2ccccc2)nc1-c1cccnc1)c1ccc(F)cc1	459%	?	?	-22%	-26%	?
COc1ccc(-c2nc3c(c(=O)[nH]c(=O)n3Cc3ccccc3)n2Cc2ccccc2)cc1	0%	23µM*	?	?	?	21µM*
COc1ccc(NC(=O)CN2C(=O)CSc3ccc(S(=O)(=O)N(C)C)cc32)cc1Cl	-12%	23µM*	/	/	/	?
COc1ccccc1N/C(=N/S(=O)(=O)c1ccc(C)cc1)c1ccc(Cl)cc1	-14%	16µM*	-25	-2%	-6%	?
Cc1ccc([C@H]2N[C@]3(CCCN(Cc4ccc(C(F)(F)F)cc4)C3=O)[C@H]3C(=O)N(C)C(=O)[C@@H]23)cc1	?	21µM*	9	-4%	12%	13µM*
COC(=O)c1cccc(NC(=O)c2cccc([N+](=O)[O-])c2)c1	100%	9%	-7	23%	16%	-4%
O=C(NCc1cccnc1-n1cncn1)C1CC2(CCNCC2)CN1 (stereo unspecified)	21%	/	/	/	/	/
C=C1CC[C@H](O)CC1=C/C=C1\CCC[C@]2(C)[C@@H]([C@H](C)CC[C@@H](O)C(C)(C)O)CC[C@@H]12	/	?	/	/	/	24µM*
SMILES	12-LOX inh	TDP1 cell CPT	IL-1B inflam inh	HT1080NT lethal	HT1080 IDH1KD tx	TDP1 cell noCPT
C[C@H](O)c1c(-c2ccc(Cl)cc2)noc1C(=O)NC1CC1	56%[176 µM]	/	/	/	/	/
COCCNC(=S)N/N=C/c1c2ccccc2cc2ccccc12	40µM*	3.7µM*	22	-17%	-16%	4.1µM*
S=C(NCc1ccco1)Nc1ccc(Br)cn1	?	-21%	56	13%	17%	-14%
COc1ccc(C2Cn3nnc(-c4noc(-c5ccco5)n4)c3CO2)cc1 (stereo unspecified)	34%	/	/	/	/	/
CCCCN(C(=S)Nc1cc(F)cc(F)c1)C1CCN(C(C)=O)CC1	8%	/	/	/	/	/
CCOC(=O)CC1(NC(=O)c2cc(COc3cccc(OC)c3)on2)CCCCC1	19%	23µM*	-22	2%	-19%	10µM*
N#Cc1ccc(C(S(=O)(=O)Cc2ccccc2)S(=O)(=O)Cc2ccccc2)cc1	6%	?	-58*	-8%	-9%	?
Cc1ccc(OCC(=O)O/N=C(\N)Cc2ccc(Cl)cc2)cc1	9%	6.5µM*	0	9%	-10%	4.6µM*
COC(=O)c1cn(C(=O)c2ccc(C)cc2)c2ccccc12	?	18µM*	-1	-18%	-17%	16µM*
COc1ccc(C(=O)NC2CCCc3c2cnn3-c2cc(F)cc(F)c2)c(OC)n1 (stereo unspecified)	-19%	-26%	14	9%	10%	-17%
Cc1nc2c(c(SCC(=O)Nc3ccccc3C(F)(F)F)n1)CCC2	-16%	?	/	/	/	21µM*
Cc1cc2nc(CSc3nc4ccc(NC(=O)C5CCCCC5)cc4s3)cc(=O)n2o1	15%	/	/	/	/	/
Cc1[nH]n(-c2ccccc2)c(=O)c1/C=N/NC(=O)c1cccc([N+](=O)[O-])c1	375%	0.26µM*	135	?	?	0.65µM*
CCNC(=S)N(CCc1c(C)[nH]c2ccc(F)cc12)Cc1cccnc1	0%	?	-4	-2%	-8%	26µM*
Nc1nc(NCc2ccc(Cl)cc2Cl)cc(C2CC(O)C2)n1 (stereo unspecified)	-6%	/	/	/	/	/
COc1nc(C)cc(C)c1S(=O)(=O)c1ccccc1	-15%	0%	12	-4%	2%	-2%
CCN(CC)S(=O)(=O)c1ccc(-c2nc(C#N)c(NCc3ccccc3)o2)cc1	-4%	/	/	/	/	/
Cc1ccccc1NS(=O)(=O)c1c[nH]c2ccc([N+](=O)[O-])cc12	-27%	/	/	/	/	/
Cc1ccccc1OCC(=O)Nc1ccc2nc(SCC(=O)N3CCOCC3)sc2c1	-22%	?	/	/	/	5.8µM*
COCC(=O)N(CCc1ccc(OC)c(OC)c1)Cc1cc2cc(C)ccc2nc1Cl	-43%	?	7	-29%	-1%	?
